The nature of this experiment: probe aNOTCH3 binding on compound microarray – biochemical, small-molecule microarray, 635/667 nm fluorescence, primary screen (AID 1120).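 Further: probe is a biotin-tagged antibody raised against NOTCH3 rather than NOTCH3 protein; score merges spot fluorescence near 667 nm with spot signal to noise.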 Particulars: higher = more signal.
In the case of `COC(=O)C1=CC(CCCO)=CC(C2CC2)N(C)C=C1C(=O)OC` (stereo not given), the composite z-score was -0.0108.

`CC(=O)c1ccc(C(O)C2C=CC3C(=O)N(c4ccccc4)C(=O)C3N2Nc2ccc(C#N)cc2)cc1` (stereo not given): the composite z-score came to 0.119.

In turn, `COCCOC(=O)N1C(=O)[C@@]2(c3cc(C#CC4=CCCCC4)ccc31)[C@H](c1ccc(OCCO)cc1)N1[C@H](c3ccccc3)[C@H](c3ccccc3)OC(=O)[C@H]1[C@@H]2C(=O)NC[C@H](O)c1ccccc1` came in with a composite z-score of 0.164.

`CCCC[C@@H]1C[C@H]1[C@@H](NC(=O)Cc1ccccc1)c1ccc(-c2ccccc2)cc1` returned a composite z-score of -0.006.

`CCCCN1CC=CC23O[C@@H]4/C=C\CCC(C)OC(=O)C4[C@H]2C(=O)N(C(CO)C(C)C)[C@@H]3C1=O` (stereo not given in full) came in with a composite z-score of -0.126.

Compound `CO[C@H]1O[C@H](CO)[C@@H](OC(=O)Nc2ccccc2-c2ccccc2)[C@H](OC(=O)Nc2ccc3c(c2)OCO3)[C@H]1OC(=O)Nc1ccc2c(c1)OCO2` returned a composite z-score of 0.211.

The compound `C=CCN1C(=O)[C@@]2(O[C@@H](CCn3cc([C@H](O)c4ccccc4)nn3)[C@H]([Si](C)(C)c3ccc(OC)cc3)[C@H]2C)c2cc(N3CCC3=O)ccc21` displayed a composite z-score of -0.132.

Compound `C=CCN1C(=O)[C@@]2(CCS(=O)(=O)c3ccccc3)N=C(c3ccc(OCCCO)cc3)O[C@H]2c2ccccc21` came in with a composite z-score of -0.0302.

`COC(=O)CCCCCCC(=O)Nc1ccc(NC(=O)CCCC[P+](c2ccccc2)(c2ccccc2)c2ccccc2)cc1` registered a composite z-score of 0.116.

Compound `CC(CO)N1C(=O)[C@@H]2[C@H]3C(=O)OCC=C[C@H]3OC23C=CCN(C(C)(C)C)C(=O)[C@@H]13` (stereo not given in full) had a composite z-score of -0.242.

The values are drawn from PubChem BioAssay.
